{"source": "paper PMC7862700", "about": "“An all-to-all approach to the identification of sequence-specific readers for epigenetic DNA modifications on cytosine”", "test_in_all_cases": "DAPPL (digital affinity profiling via proximity ligation, sequencing); 10 mM Tris-HCl pH 7.5, 50 mM NaCl, 1 mM DTT, 4% glycerol, room temperature, 30 min; GST-TFs on glutathione beads, 16-mer random dsDNA library, 0.1% formaldehyde crosslink after washing; high values mean tight binding", "key": {"FEV": {"molecular_target": "T1, FEV (Homo sapiens, UniProt Q99581 1-238)", "T1 sequence": "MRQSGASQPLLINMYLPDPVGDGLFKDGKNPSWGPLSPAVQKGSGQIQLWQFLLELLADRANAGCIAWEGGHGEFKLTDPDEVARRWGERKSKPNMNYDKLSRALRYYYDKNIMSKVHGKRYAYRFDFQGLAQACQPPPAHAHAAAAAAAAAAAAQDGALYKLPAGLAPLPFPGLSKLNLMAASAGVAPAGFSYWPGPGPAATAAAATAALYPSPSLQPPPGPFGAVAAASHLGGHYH", "details": "protein: recombinant; tags: N-terminal GST; dsDNA, one strand shown", "outline": "(§1)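 The binding signal reported is, for every hexamer, its read frequency for a factor over its read frequency for the tag-only sample. Reads came from pools of yeast-expressed, GST-fused human transcription factors on glutathione beads, barcoded with DNA and mixed with that sample, which were incubated with 200 nmole of a random double-stranded 16-mer DNA library in Tris/NaCl/DTT/glycerol buffer at room temperature for 30 min. After washing, the pools were crosslinked with 0.1% formaldehyde, proximity-ligated with BsaI/T4 ligase for 1 h at 37 °C, PCR-amplified and sequenced on an Illumina NextSeq500.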"}, "ETV5": {"molecular_target": "ETV5 (Homo sapiens, UniProt P41161 1-510)", "sequence (P41161 whole entry)": "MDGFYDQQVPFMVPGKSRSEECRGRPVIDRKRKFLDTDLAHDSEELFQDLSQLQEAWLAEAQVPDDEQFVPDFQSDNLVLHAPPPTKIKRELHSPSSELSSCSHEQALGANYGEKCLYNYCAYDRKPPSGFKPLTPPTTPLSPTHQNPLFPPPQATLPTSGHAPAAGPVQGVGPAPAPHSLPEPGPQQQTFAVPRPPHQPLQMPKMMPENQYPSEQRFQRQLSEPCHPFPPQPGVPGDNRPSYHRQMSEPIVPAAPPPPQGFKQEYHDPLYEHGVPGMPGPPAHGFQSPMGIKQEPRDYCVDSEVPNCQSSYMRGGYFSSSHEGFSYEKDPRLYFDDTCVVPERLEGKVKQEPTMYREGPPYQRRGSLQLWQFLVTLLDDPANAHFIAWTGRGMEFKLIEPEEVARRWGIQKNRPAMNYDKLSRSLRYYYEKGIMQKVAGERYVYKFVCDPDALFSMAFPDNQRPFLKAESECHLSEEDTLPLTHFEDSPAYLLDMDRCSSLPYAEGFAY", "details": "protein: recombinant; tags: N-terminal GST; dsDNA, one strand shown", "outline": "as §1"}, "HSF1": {"molecular_target": "HSF1 (Homo sapiens, UniProt Q00613 1-529)", "sequence (Q00613 whole entry)": "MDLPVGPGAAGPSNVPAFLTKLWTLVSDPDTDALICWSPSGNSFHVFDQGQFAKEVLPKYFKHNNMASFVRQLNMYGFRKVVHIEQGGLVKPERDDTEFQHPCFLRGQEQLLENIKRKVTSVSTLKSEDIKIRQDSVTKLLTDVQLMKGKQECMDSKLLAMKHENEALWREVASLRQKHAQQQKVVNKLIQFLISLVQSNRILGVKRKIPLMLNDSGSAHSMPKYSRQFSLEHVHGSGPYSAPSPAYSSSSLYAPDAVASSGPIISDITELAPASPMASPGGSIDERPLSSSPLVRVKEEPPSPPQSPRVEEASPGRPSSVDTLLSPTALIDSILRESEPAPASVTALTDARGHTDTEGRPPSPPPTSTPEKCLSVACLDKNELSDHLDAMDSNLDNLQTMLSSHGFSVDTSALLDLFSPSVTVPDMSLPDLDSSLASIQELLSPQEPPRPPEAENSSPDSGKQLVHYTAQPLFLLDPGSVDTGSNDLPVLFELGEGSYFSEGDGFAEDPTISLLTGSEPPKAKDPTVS", "details": "protein: recombinant; tags: N-terminal GST; chain copies: 3; dsDNA, one strand shown", "outline": "as §1"}, "SPIC": {"molecular_target": "T2, SPIC (Homo sapiens, UniProt Q8N5J4 1-248)", "T2 sequence": "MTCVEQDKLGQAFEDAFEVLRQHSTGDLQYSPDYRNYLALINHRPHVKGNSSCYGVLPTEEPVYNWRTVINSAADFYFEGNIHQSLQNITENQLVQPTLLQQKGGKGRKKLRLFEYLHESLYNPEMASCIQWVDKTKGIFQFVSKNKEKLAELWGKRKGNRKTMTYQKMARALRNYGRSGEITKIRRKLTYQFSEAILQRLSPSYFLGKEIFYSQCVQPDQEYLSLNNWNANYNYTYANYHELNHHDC", "details": "protein: recombinant; tags: N-terminal GST; dsDNA, one strand shown", "outline": "as §1"}, "ELF4": {"molecular_target": "ELF4 (Homo sapiens, UniProt Q99607 1-663)", "sequence (Q99607 whole entry)": "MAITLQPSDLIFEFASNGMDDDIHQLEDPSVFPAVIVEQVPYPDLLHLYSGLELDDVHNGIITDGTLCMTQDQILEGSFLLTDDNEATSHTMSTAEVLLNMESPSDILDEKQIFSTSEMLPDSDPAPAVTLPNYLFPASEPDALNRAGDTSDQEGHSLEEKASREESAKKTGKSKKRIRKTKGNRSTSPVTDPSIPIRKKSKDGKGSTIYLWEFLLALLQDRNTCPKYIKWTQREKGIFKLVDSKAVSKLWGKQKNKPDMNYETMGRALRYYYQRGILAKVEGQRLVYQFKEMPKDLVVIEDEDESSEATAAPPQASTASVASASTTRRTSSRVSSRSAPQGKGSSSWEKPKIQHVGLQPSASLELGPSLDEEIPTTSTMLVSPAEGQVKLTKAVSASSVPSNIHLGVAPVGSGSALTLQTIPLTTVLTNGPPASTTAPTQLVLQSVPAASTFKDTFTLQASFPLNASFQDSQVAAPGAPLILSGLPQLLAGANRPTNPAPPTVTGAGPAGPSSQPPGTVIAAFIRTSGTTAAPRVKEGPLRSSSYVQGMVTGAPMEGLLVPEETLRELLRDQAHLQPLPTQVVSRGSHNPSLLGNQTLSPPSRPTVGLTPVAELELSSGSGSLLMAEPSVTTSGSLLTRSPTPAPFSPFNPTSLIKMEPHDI", "details": "protein: recombinant; tags: N-terminal GST; dsDNA, one strand shown", "outline": "as §1"}, "ELK4": {"molecular_target": "T3, ELK4 (Homo sapiens, UniProt P28324-2 1-405)", "T3 sequence": "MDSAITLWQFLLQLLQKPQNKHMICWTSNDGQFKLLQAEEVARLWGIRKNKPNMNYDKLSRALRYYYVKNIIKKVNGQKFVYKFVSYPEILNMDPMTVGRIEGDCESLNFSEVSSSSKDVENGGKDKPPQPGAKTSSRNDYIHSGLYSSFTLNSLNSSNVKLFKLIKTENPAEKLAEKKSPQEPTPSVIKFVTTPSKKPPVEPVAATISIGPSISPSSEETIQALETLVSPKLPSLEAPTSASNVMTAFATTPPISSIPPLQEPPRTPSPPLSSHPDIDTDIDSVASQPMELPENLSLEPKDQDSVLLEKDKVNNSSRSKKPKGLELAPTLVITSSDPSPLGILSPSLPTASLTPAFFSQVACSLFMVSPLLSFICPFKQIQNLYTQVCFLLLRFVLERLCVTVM", "details": "protein: recombinant; tags: N-terminal GST; dsDNA, one strand shown", "outline": "as §1"}, "ETV2": {"molecular_target": "T4, ETV2 (Homo sapiens, UniProt O00321 1-342)", "T4 sequence": "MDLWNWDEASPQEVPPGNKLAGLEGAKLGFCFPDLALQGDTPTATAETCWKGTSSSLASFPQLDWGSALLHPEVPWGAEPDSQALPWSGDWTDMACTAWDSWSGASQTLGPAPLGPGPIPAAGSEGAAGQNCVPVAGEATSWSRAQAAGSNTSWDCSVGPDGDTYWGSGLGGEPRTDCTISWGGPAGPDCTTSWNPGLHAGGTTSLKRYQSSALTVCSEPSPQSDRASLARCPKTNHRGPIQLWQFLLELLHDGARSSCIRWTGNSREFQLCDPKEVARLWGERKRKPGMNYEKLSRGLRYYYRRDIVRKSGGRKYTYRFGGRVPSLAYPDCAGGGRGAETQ", "details": "protein: recombinant; tags: N-terminal GST; dsDNA, one strand shown", "outline": "as §1"}, "ELF3": {"molecular_target": "T5, ELF3 (Homo sapiens, UniProt P78545 1-371)", "T5 sequence": "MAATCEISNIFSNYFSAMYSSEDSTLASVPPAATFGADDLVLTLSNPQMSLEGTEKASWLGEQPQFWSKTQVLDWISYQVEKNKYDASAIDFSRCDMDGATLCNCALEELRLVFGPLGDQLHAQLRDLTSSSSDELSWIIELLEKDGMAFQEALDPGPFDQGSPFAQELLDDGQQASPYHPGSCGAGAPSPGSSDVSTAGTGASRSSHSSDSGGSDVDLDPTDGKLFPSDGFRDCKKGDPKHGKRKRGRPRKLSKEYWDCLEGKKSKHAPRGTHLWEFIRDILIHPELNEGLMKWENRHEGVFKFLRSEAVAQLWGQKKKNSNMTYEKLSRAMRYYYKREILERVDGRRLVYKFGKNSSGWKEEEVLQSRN", "details": "protein: recombinant; tags: N-terminal GST; dsDNA, one strand shown", "outline": "as §1"}, "ETV1": {"molecular_target": "ETV1 (Homo sapiens, UniProt P50549 1-477)", "sequence (P50549 whole entry)": "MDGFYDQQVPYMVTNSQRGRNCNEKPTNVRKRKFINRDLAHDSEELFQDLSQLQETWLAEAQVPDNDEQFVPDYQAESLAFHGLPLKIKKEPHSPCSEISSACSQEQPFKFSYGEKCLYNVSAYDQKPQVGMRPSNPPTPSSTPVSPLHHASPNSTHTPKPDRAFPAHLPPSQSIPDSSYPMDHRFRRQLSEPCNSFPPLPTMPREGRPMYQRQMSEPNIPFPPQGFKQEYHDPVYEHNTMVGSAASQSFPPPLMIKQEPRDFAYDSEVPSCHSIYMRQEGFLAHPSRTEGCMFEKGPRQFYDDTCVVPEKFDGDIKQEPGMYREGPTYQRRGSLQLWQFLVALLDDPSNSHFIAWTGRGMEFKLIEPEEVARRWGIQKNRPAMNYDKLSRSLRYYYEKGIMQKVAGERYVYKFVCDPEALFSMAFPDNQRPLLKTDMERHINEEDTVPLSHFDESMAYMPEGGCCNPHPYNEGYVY", "details": "protein: recombinant; tags: N-terminal GST; dsDNA, one strand shown", "outline": "as §1"}}, "data": [{"sequence": "CTTGTC", "values": [{"measurement": "binding signal", "setting": "FEV", "value": "1.23 fold enrichment (6-mer frequency, TF over GST control)"}, {"measurement": "binding signal", "setting": "ETV5", "value": "1.34 fold enrichment (6-mer frequency, TF over GST control)"}, {"measurement": "binding signal", "setting": "HSF1", "value": "1.07 fold enrichment (6-mer frequency, TF over GST control)"}, {"measurement": "binding signal", "setting": "SPIC", "value": "1.14 fold enrichment (6-mer frequency, TF over GST control)"}, {"measurement": "binding signal", "setting": "ELF4", "value": "1.41 fold enrichment (6-mer frequency, TF over GST control)"}, {"measurement": "binding signal", "setting": "ELK4", "value": "1.33 fold enrichment (6-mer frequency, TF over GST control)"}, {"measurement": "binding signal", "setting": "ETV2", "value": "1.08 fold enrichment (6-mer frequency, TF over GST control)"}, {"measurement": "binding signal", "setting": "ELF3", "value": "1.32 fold enrichment (6-mer frequency, TF over GST control)"}, {"measurement": "binding signal", "setting": "ETV1", "value": "1.27 fold enrichment (6-mer frequency, TF over GST control)"}]}]}
